Rows were chosen to be rich in hits. Some 4% of all compounds tested hit in one or more screens of this group.
TWEAK-Fn14 inh: TWEAK-Fn14 signaling inhibition. inhibition, % at 10 µM. hit rate 2% among 360,000. TWEAK-stimulated Fn14 reporter cells, luciferase luminescence, 8 h; in the data active means inhibition above about 50%
TRPM1 prom inh: inhibitors of MITF-driven TRPM1 promoter in melanoma cells; SK-MEL-5 TRPM1 promoter luciferase, 24 h; inhibition, % at 12.5 µM; hit rate 0.83% among 330,000; AID 488899;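 active means mean inhibition across replicates of 60% or more, whatever share of single replicates reaches that level; inconclusive means some that reach 60%, reason not given; inactive means mean inhibition across replicates below 60%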
Peg3 promoter: Peg3 promoter activity inhibition. HeLa PEG-Prom luciferase reporter, luminescence, overnight. inhibition, % at 20 µM. hit rate 1.7% among 360,000. AID 588405;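 active means inhibition of at least 50% at 20 µM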
EBV LMP1 NFkB: inhibitors of Epstein-Barr LMP1-induced NF-kappaB reporter | LMP1-induced NF-kappaB luciferase reporter cells, luminescence | inhibition, % at 12.5 µM | hit rate 0.69% among 350,000 | AID 504558; in the data active means inhibition above about 41%; inconclusive means no clear call, values can overlap the other calls;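 further: 0% = neutral control wells and 100% = reference inhibitor control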
TROY NFkB inh: TROY signaling inhibition; Q293 LMP1-TROYcd NF-kB luciferase reporter, 4 h; inhibition, % at 10 µM; hit rate 0.98% among 360,000; AID 1347056;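 active means compounds whose plate-normalised and pattern-corrected inhibition of the luciferase reporter signal at the single screening dose is 50% or more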
HIF-2a inh: HIF-2a inhibition; 786-0 RCC cells HIF-2a reporter, luciferase luminescence, overnight; inhibition, % at 18.8 µM; hit rate 0.72% among 360,000; AID 624352;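 active means inhibition of the luminescence signal of 40% or more relative to plate controls, in a single-dose primary screen at 18.75 µM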
* = called active by the depositor; u = inconclusive; x = no result shown.

SMILES | TWEAK-Fn14 inh | TRPM1 prom inh | Peg3 promoter | EBV LMP1 NFkB | TROY NFkB inh | HIF-2a inh
CC(C1CC1)N(Cc1ccccc1)C(=O)NC(=O)c1ccccc1 (stereo not given) | -11 | 4 | -4 | -6 | 7 | 6
CCC(=O)c1ccc(OCC(=O)Nc2cccc(S(=O)(=O)N3CCCCCC3)c2)cc1 | 54* | 11 | -21 | 17 | 31 | -7
Cc1ccc(C(=O)NC2CCCc3c2cnn3-c2ccc(F)cc2F)cn1 (stereo not given) | 28 | 5 | 20 | 36 | 25 | 14
O=C(COC(=O)c1ccccn1)c1cccc(Br)c1 | 6 | -1 | 7 | -6 | 5 | 7
Cc1nc2ccccc2c2oc(C(=O)Nc3ccc(C(C)C)cc3)cc12 | 6 | -7 | -4 | 8 | 20 | 2
CC(C)C(C(=O)NCc1ccccc1)N1CCN(c2ccccc2F)CC1 (stereo not given) | x | x | x | x | x | 3
O=C(Cn1ncc(N2CCOCC2)c(Cl)c1=O)c1ccc(Cl)cc1 | -9 | -22 | -40 | -16 | -23 | -45
Cc1ccc(Cc2c(-c3ccco3)nc3c4ccccc4ccn23)cc1 | 81* | x | -174 | x | 47 | -90
O=C(OCCN1C(=O)c2cccc3c(N4CCOCC4)ccc(c23)C1=O)c1ccc(Cl)cc1 | 66* | 9 | 16 | 16 | 42 | 11
CCCC(O)(c1ccc(OC)cc1)C(CN1CCOCC1)c1ccc(Cl)cc1 (stereo not given) | -6 | 5 | 42 | 7 | -10 | 3
CS(=O)(=O)Nc1ccc(C2=NN(S(C)(=O)=O)C(c3ccccc3)C2)cc1 (stereo not given) | -18 | -8 | -60 | 66* | -26 | -66
CSc1ncc(Cl)c(C(=O)Nc2ccc(C)c(C)c2)n1 | -10 | -1 | 0 | 1 | -13 | -22
O=C1CC(c2ccc3c(c2)OCCO3)Oc2ccccc21 (stereo not given) | -11 | -99 | -334 | -5 | 1 | -241
CCOC1=C2[C@H](c3ccccc3)N(S(=O)(=O)c3ccc(C)cc3)C(C(C)(C)C)[C@H]2C(C#N)(C#N)C(C#N)(C#N)C1 (stereo not given in full) | 54* | x | 78* | x | 17 | 49*
CC(C)c1ccc(/C=C2\SC(=S)N(CCC(=O)N3CCCCC3CCO)C2=O)cc1 (stereo not given) | 87* | 76* | 38 | 28 | 65* | 86*
COc1cccc(CNc2nc3cc(-c4ccccc4)sc3c(=O)n2C)c1OC | 63* | x | 11 | x | 29 | -121
CCN(C(=O)c1ccc(C(C)(C)C)cc1)c1nnc(Cn2nnc3ccccc32)s1 | 73* | 39 | 25 | 2 | 40 | 29
O=C(NCCN1CCOCC1)c1ccc(Cl)c(Cl)c1 | 2 | -6 | -9 | -5 | 2 | 3
Cc1cc(C)nc(Sc2ccc([N+](=O)[O-])cc2[N+](=O)[O-])n1 | 58* | 31 | 44 | -36 | 21 | -40
CCCCN(C)C(=O)c1cc2cc3ccc(OC)cc3nc2s1 | 74* | -39 | -74 | -9 | 25 | -18
Cc1cccc(-n2ncc3c(N4CC(C)CC(C)C4)ncnc32)c1 (stereo not given) | 11 | -81 | -362 | -63 | 33 | -324
N=c1c(C(=O)NCc2ccc(F)cc2)cc2c(=O)n3ccccc3nc2n1Cc1ccco1 | 95* | 12 | -28 | -34 | 59* | -114
CC(NC(=O)OCc1ccccc1)C(=O)Oc1cc2oc(=O)cc(-c3ccccc3)c2cc1Cl (stereo not given) | 71* | -2 | -15 | 9 | 37 | 5
O=c1[nH]c(-c2ccccc2)cnc1-c1ccccc1 | 73* | x | -106 | x | -21 | -165
CC[n+]1c(/C=C/c2c[nH]c3ccccc23)ccc2cc(C)ccc21 | x | 74* | x | 5 | x | x
SMILES | TWEAK-Fn14 inh | TRPM1 prom inh | Peg3 promoter | EBV LMP1 NFkB | TROY NFkB inh | HIF-2a inh
Cc1ccc(-c2cnc3c(Cl)c(C)nn3c2)cc1 | 75* | 4 | -54 | 33 | 10 | -123
C#CCOCCOCCOCCNc1nc(N2CCN(C(=O)CCCCCCCCCCNC(=O)Cn3cc(CCCCCN)nn3)CC2)nc(N2CCN(C(=O)CCCCCCCCCCNC(=O)[C@@H]([C@H](C)O)n3cc(C)nn3)CC2)n1 | -4 | 35 | 35 | 2 | 1 | -6
Cc1nc(C)n(C(C)CNC(=O)c2ccco2)n1 (stereo not given) | 9 | 6 | -3 | 45* | -13 | 17
CC(C)c1ccc(C2c3[nH]c4ccccc4c3C[C@H]3C(=O)N(c4ccccc4C(=O)N4CCC[C@H]4C(=O)O)C(=O)N23)cc1 (stereo not given in full) | 44 | 12 | -5 | -9 | 67* | -25
COc1cc(/C=C/C(=O)NC(C)(C)C)ccc1OCc1ccccc1 | 13 | 9 | 10 | -14 | -7 | 6
O=C(O)/C=C/c1ccc(S(=O)(=O)Nc2ccc(OCc3ccccc3)cc2)cc1 | 14 | 1 | 5 | -4 | 34 | 16
CN(C)c1ccc(CCc2ccc(N)cc2)cc1 | 44 | 43 | -60 | 13 | 30 | 83*
O=S(=O)(c1ccc(Cl)c(NC(=S)Nc2cccc(O)c2)c1)N1CCOCC1 | -3 | -10 | 17 | -18 | 0 | 8
O=c1c2c(nc3cc(-c4ccccc4)[nH]n13)CCS2 | 13 | -57 | -1 | -22 | 21 | 13
O=C(NCCc1nc(-c2ccc(F)cc2)no1)c1ccc(F)cc1 | 11 | -3 | 11 | 1 | -10 | 6
O=C(CCCN1C(=O)/C(=C/c2ccccc2)SC1=S)N1CCOCC1 | 5 | -16 | 8 | 3 | -22 | 25
Oc1ccc(CCNc2c3ccccc3nc3ccccc23)cc1O | -26 | 72* | 109* | -9 | -29 | 54*
Cc1ccc(Cl)cc1NS(=O)(=O)c1ccccc1 | -3 | 11 | -1 | 4 | -11 | 4
Cc1cccc(Nc2nc(-c3c(C)nc4ccccn34)cs2)c1 | 66* | 33 | 10 | 21 | 41 | -120
Cc1cc(NC(=O)CCCSc2nc(-c3ccco3)cc(C(F)(F)F)n2)n(-c2ccccc2)n1 | 62* | 0 | 10 | -9 | x | 17
CCOc1ccc(NC(=O)Nc2ccc3nsnc3c2)cc1 | 5 | -73 | -219 | 2 | -51 | -216
C/C=C(\C)C(=O)OC1[C@H](OC(C)=O)C2(CO)C(CC1(C)C)C1=CCC3C4(C)CCC(O[C@@H]5O[C@H](C(=O)O)[C@@H](O[C@@H]6O[C@H](CO)[C@@H](O)[C@H](O)[C@H]6O)[C@H](O)[C@H]5O[C@H]5O[C@H](CO)[C@@H](O)[C@H](O)[C@H]5O)[C@](C)(CO)C4CCC3(C)[C@]1(C)C[C@H]2O (stereo not given in full) | 15 | 98* | 105* | 36 | 87* | 93*
O=[N+]([O-])c1cccc(-c2ccc(/C=N/Nc3nc(N4CCCCC4)nc(N4CCCCC4)n3)o2)c1 | 24 | -2 | 69* | u | 10 | 30
CC1(C)CC(=O)C2=C(C1)NC(Nc1nc3ccccc3o1)=NC21CCCCC1 | 6 | 9 | 6 | -6 | 3 | 5
Cc1nc(NC(=O)c2ccc(-c3cc4ccccc4oc3=O)cc2)ccc1Br | -20 | 0 | 82* | -6 | -5 | 9
CC(NC(=O)c1cc(S(=O)(=O)N2CCCC2)ccc1Cl)c1ccccn1 (stereo not given) | 22 | -1 | -3 | 6 | 12 | 12
N=c1c[n+](N2CCOCC2)[n-]o1 | 72* | 1 | -9 | 3 | 15 | -11
Cc1nn(CC(=O)NC(C)C(C)C)c(C)c1S(=O)(=O)N1CCCCC1 (stereo not given) | 12 | -7 | 5 | 4 | -10 | 8
